Assay results published in PubChem BioAssay (NCI).
The panel holds about 83,000 compounds, 20% with a hit somewhere; the sample as a whole holds those more often.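 Testing used 96-well plates and a 48-hour single-concentration exposure. Example: -40 means 40% of the starting cells died.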 Values without a mark were called inactive. Calls of active or inactive are those of the source. Rule for the calls: active = growth percent below 10; inactive = the rest.

Experiments:
Assay in all cases: NCI-60 one-dose screen, 48 h (100 = growth as untreated, 0 = no growth, -100 = all killed)
Details in all cases: 10 µM unless noted
NCI-H23 lung = tested on: NCI-H23 lung
NCI-H226 lung = tested on: NCI-H226 lung
NCI-H322M lung = tested on: NCI-H322M lung
HOP-62 NSCLC = tested on: HOP-62 NSCLC
NCI-H460 lung = tested on: NCI-H460 lung
HOP-92 NSCLC = tested on: HOP-92 NSCLC
NCI-H522 lung = tested on: NCI-H522 lung
A549/ATCC NSCLC = tested on: A549/ATCC NSCLC
786-0 renal = tested on: 786-0 renal
COLO 205 colon = tested on: COLO 205 colon
DU-145 prostate = tested on: DU-145 prostate
K-562 leukemia = tested on: K-562 leukemia
MALME-3M melanoma = tested on: MALME-3M melanoma
MDA-MB-231 breast = tested on: MDA-MB-231 breast
RXF 393 renal = tested on: RXF 393 renal
SF-268 CNS = tested on: SF-268 CNS
SF-295 CNS = tested on: SF-295 CNS
SF-539 CNS = tested on: SF-539 CNS
UACC-257 melanoma = tested on: UACC-257 melanoma
M14 melanoma = tested on: M14 melanoma

| SMILES | growth (NCI-H23 lung) | growth (NCI-H226 lung) [%] | growth (NCI-H322M lung) [%] | growth (HOP-62 NSCLC) | growth (NCI-H460 lung) | growth (HOP-92 NSCLC) | growth (NCI-H522 lung) | growth (A549/ATCC NSCLC) | growth (786-0 renal) | growth (COLO 205 colon) | growth (DU-145 prostate) | growth (K-562 leukemia) | growth (MALME-3M melanoma) | growth (MDA-MB-231 breast) [%] | growth (RXF 393 renal) | growth (SF-268 CNS) | growth (SF-295 CNS) | growth (SF-539 CNS) | growth (UACC-257 melanoma) | growth (M14 melanoma) |
| --- | --- | --- | --- | --- | --- | --- | --- | --- | --- | --- | --- | --- | --- | --- | --- | --- | --- | --- | --- | --- |
| N/C(=N\c1nc2ccccc2s1)NC(=NC1CCCCC1)NC1CCCCC1 | 30.6% | 77.1 | 40.4 | 67.7% | -44.4% (active) | -1.22% (active) | 14% | 45.9% | 25.1% | -44.9% (active) | 14.3% | 3.16% (active) | -70% (active) | 21.1 | -46.9% (active) | 60% | -34.9% (active) | -44.7% (active) | -52.6% (active) | -55.8% (active) |
| CN1CCN(CCCOC(=O)c2c3c(n4ccccc24)C(=O)c2ncccc2C3=O)CC1 | -30.6% (active) | 15.7 | 28.5 | -34.9% (active) | -15.1% (active) | 14.8% | -87.1% (active) | -47.9% (active) | 1.4% (active) | -93.2% (active) | -66.5% (active) | -30.4% (active) | -59.7% (active) | 20 | -2.1% (active) | 5.69% (active) | -5.73% (active) | -13.1% (active) | -34.2% (active) | -86.1% (active) |
| Cc1ccc(-c2nc(C#N)c(S(=O)(=O)NCCO)o2)cc1 | 82.3% | 86.6 | 92 | 90.4% | 88.6% | 66.1% | -4.75% (active) | 90% | 61.3% | 43.1% | 90% | 29.8% | 75.5% | 75.6 | 56.6% | 87.4% | 101% | 46.6% | 71.4% | 32.5% |
| N#CCC1=NC(c2cccs2)=Nc2ccccc2S1 | 94.6% | 82.4 | 101 | 89.6% | 97.7% | 71.7% | 57.4% | 96% | 98.6% | 107% | 109% | 86.5% | 99% | 90.1 | 105% | 94% | 103% | 101% | 94.4% | 94% |
| CCN(CC)CCCC(C)Nc1ccc2cc(OC)ccc2n1 (stereo not given) | 107% | 107 | 94.7 | 91.4% | 108% | 91.5% | 99.1% | 85.4% | 98.9% | 107% | 99.9% | 131% | 114% | 104 | 112% | 91.2% | 97.4% | 100% | 94.7% | 99.3% |
| COc1ccc(C2C(C#N)=C(N)Oc3c2sc2c(Br)cccc32)cc1 (stereo not given) | 36.3% | 49.2 | 30 | 23.7% | 12.9% | 47% | -6.29% (active) | 35.5% | 29.6% | 2.31% (active) | 21.4% | 9.39% (active) | 37% | 40.5 | 4.42% (active) | 38.7% | 15.7% | -12.4% (active) | 65.5% | 6.9% (active) |
| O=C1Nc2ccc(F)cc2/C1=C\c1nc(-c2ccccc2F)n2ccccc12 | 75.9% | 104 | 91.7 | 94.4% | 50.5% | 79.8% | 52.1% | 86.1% | 105% | 93% | -7.63% (active) | 102% | 83.3% | 98.5 | 84.5% | 85.1% | 104% | 64.7% | 96.2% | 97% |
| CC1(C)CC2=C3C=C[C@@H]4[C@@]5(C)CC[C@H](O)C(C)(C)[C@@H]5CC[C@@]4(C)[C@]3(C)CC[C@@]2(C(=O)O)CC1=O | 41.2% | 32.3 | 55.1 | 50.9% | 63.2% | -5.32% (active) | 51.2% | 39.2% | 21.1% | 67% | 84.1% | 57.5% | 15.9% | 40.4 | 21.8% | 35.4% | 47.3% | 60% | 20.9% | 30.3% |
| O=C(O)c1cccc(N/C=C/C(=O)c2cc3cc(Br)ccc3oc2=O)c1 | 98.1% | 94.6 | 100 | 93.7% | 97% | 103% | 91.8% | 92.4% | 99.4% | 110% | 108% | 119% | 104% | 93.6 | 107% | 90.4% | 104% | 96% | 99.2% | 94.2% |
| C#CC#CC#CC#CC#CC#CC#CC#CC[C@H]1OC[C@@H](COC(=O)O[C@@H](C(=O)O[C@H]2C[C@@]3(O)[C@@H](OC(=O)c4ccccc4)[C@@H]4[C@]5(OC(C)=O)CO[C@@H]5C[C@H](O)[C@@]4(C)C(=O)[C@H](OC(C)=O)C(=C2C)C3(C)C)[C@@H](NC(=O)c2ccccc2)c2ccccc2)O1 | 48% | 56.2 | 54.6 | 74.4% | 19.2% | 79.3% | 71.4% | 52.4% | 83.3% | 29.4% | 41.1% | 22.7% | 62.5% | 66 | 50.7% | 65.9% | 43.5% | 54.1% | 64.6% | 25.3% |
| COc1ccc(-c2cc(-c3cc(OC)c(OC)c(OC)c3)c(C#N)c(=O)n2CCCCCC(=O)NO)cc1 | 97.3% | 92.2 | 95.7 | 102% | 96.6% | 88.5% | 89.5% | 87.2% | 101% | 120% | 92.5% | 83% | 97.8% | 75.9 | 92.9% | 91.6% | 91.2% | 90.4% | 99.6% | 99.5% |
| COc1ccc(-c2ccc(=O)oc2C#Cc2cc(OC)c(OC)c(OC)c2)cc1O | 44.2% | 51.7 | 31.5 | -28.1% (active) | -4.6% (active) | 51.4% | 4.45% (active) | 28.7% | 11.8% | 47.2% | -4.48% (active) | 0.484% (active) | 48% | 30.4 | -13.2% (active) | 20.5% | -20.6% (active) | -28.7% (active) | 35.7% | -44.5% (active) |
| C=C(c1ccc(C(=O)O)cn1)c1cc2c(cc1C)C(C)(C)CCC2(C)C | 80.3% | 81 | 108 | 87.3% | 92.4% | 71.5% | 65.4% | 57.3% | 114% | 109% | 93.7% | 92.3% | 76.9% | 93.8 | 102% | 76.5% | 83.2% | 86.3% | 84% | 88.5% |
| O=C1Nc2ccc(F)cc2/C1=N/c1nnc(Sc2ccccc2)s1 | 87.4% | 90.7 | 103 | 94.7% | 95.6% | 96.9% | 77.2% | 96.8% | 105% | 119% | 105% | 79.7% | 110% | 87.1 | 110% | 94.2% | 108% | 88.5% | 100% | 99.2% |
| COc1cc(N2C(=O)[C@H](c3ccccc3)C2c2ccc(SC)cc2)cc(OC)c1OC (stereo not given in full) | 16% | 56.1 | 37.7 | 20.7% | 4.99% (active) | -0.302% (active) | -9.45% (active) | 4.39% (active) | 5.94% (active) | -52% (active) | 6.14% (active) | 5.06% (active) | 63.3% | 28 | -4.2% (active) | 25.3% | -6.29% (active) | 8.41% (active) | 33.3% | 5.09% (active) |
| C=C(CN1CC=CCC1)[C@@H]1CC[C@]2(CO)CC[C@]3(C)[C@H](CC[C@@H]4[C@@]5(C)CC[C@H](O)C(C)(C)[C@@H]5CC[C@]43C)[C@@H]12 | 101% | 97.4 | 110 | 104% | 96.2% | 92.4% | 96% | 94.8% | 113% | 108% | 106% | 77% | 101% | 116 | 106% | 101% | 102% | 91.1% | 111% | 96.1% |
